# An excerpt weighted towards active compounds, which were near 1.3% of everything screened.
# AMA1-RON2 inh = AMA1-RON2 (P. falciparum) interaction inhibition; 360,000 tested, 0.2% active; Potency, µM (top dose mostly 58.2 µM), actives largely listed as inhibitors; AlphaScreen AMA1-biotinylated RON2 peptide binding; AID 720542; further: nearly all actives have a fitted effect of over 45% in size
#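 AMA1 (3D7) with his tag at 25 nM final met compounds first, then biotinylated RON2 peptide at 25 nM; detection used donor plus acceptor beads, 10 µg/mL apiece, read by AlphaScreen after 30 min at room temperature.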
# AmpC inh no detg = inhibitors of E. coli AmpC beta-lactamase without detergent; 330,000 tested, 0.52% active; P00811; Potency, µM (titrated, usually from 57.1 µM), actives largely listed as inhibitors; AmpC nitrocefin hydrolysis, absorbance 480 nm, 0.0001% Triton; further: nearly all actives have a fitted effect of over 20% in size
#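 AmpC (5.3 nM in the dispensed reagent) in 20 mM phosphate pH 7.0 with 0.01% (detergent screen) or 0.0001% Triton X-100 was preincubated with compounds for 15 min at room temperature. Nitrocefin was then added from an 800 uM solution, and hydrolysis was followed at 480 nm.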
# AmpC detergent = blocks E. coli AmpC beta-lactamase in detergent assay. AmpC hydrolysis of nitrocefin, absorbance 480 nm, 0.01% Triton. Potency, µM (titrated, usually from 114 µM), actives largely listed as inhibitors. P00811. 370,000 tested, 0.041% active; further: nearly all actives have a fitted effect of over 25% in size
#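 20 mM phosphate pH 7.0 + 0.01% (detergent screen) or 0.0001% Triton X-100; 5.3 nM AmpC reagent; cpd preinc 15 min RT; nitrocefin (800 uM stock) to start; A480 q20 s × 4 min; Activity was normalised to no-enzyme and no-compound control wells.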
# Giardia FBPA inh-1 = Giardia lamblia aldolase inhibition. A8B2U2. purified Giardia FBPA. Potency, µM (doses to about 59.6 µM), usual class: inhibitors. 290,000 tested, 0.71% active; further: nearly all actives have a fitted effect of over 55% in size
#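 Giardia FBPA (40 nM reagent) was preincubated 10 min at RT with compound (up to 57.5 uM final), then substrate plus GAPDH/TPI/NAD/arsenate coupling system with diaphorase/resazurin was added; resorufin fluorescence (525/598 nm) was read after 20 min.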
# LmPK inhibitor = LmPK (Leishmania mexicana) enzyme inhibition; Q27686; purified LmPK, Kinase-Glo ATP luminescence, 1 h; Potency, µM (top dose mostly 57.5 µM), actives largely listed as inhibitors; 290,000 tested, 0.37% active
#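 Screened at intermediate enzyme activity to detect both inhibitors and activators: LmPK at 0.1 nM, with a 0.5 nM enzyme column as activation reference. PEP 0.5 mM, ADP 0.1 mM; ATP detected by luminescence after 1 h.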
# LmPK inh confirm = Blocks LmPK activity, confirmation assay; shares compounds with LmPK inhibitor; purified LmPK, Kinase-Glo ATP luminescence, 1 h; Potency, µM (doses to about 57.5 µM), usual class: inhibitors; 150 tested, 40% active; AID 2559;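 active means compounds giving a full or partial concentration-response curve, as inhibitors or activators; inconclusive means weak, top-dose-only or unclear curve responses; inactive means no response at any tested dose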
# Giardia growth = blocks growth of Giardia lamblia trophozoites; 1,500 tested, 5% active; shares compounds with Giardia FBPA inh-1; Potency, µM (top dose mostly 57.5 µM), most hits filed as inhibitors; AID 2785; Giardia lamblia trophozoite growth inhibition;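 further: trophozoites exposed to compound for 48 h at 37 °C; nearly all actives have a fitted effect of over 70% in size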
# Mammal cell tox = counter-screen for Giardia aldolase inhibitors: mammalian cell toxicity; shares compounds with Giardia FBPA inh-1; mammalian cell viability counter-screen, qHTS; Potency, µM (titrated, usually from 57.5 µM), hits mostly inhibitors; 1,500 tested, 4% active; AID 2786;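 further: Chinese hamster ovary cells used as mammalian cytotoxicity surrogate; viability measured as cellular ATP by luminescence; compound exposure lasted 48 h before reading; nearly all actives have a fitted effect of over 60% in size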
# Giardia FBPA inh-2 = confirmation of Giardia fructose-bisphosphate aldolase inhibitors. 1,500 tested, 5% active. purified Giardia aldolase enzyme activity, qHTS. shares compounds with Giardia FBPA inh-1. Potency, µM (doses to about 57.5 µM), usual class: inhibitors; further: nearly all actives have a fitted effect of over 45% in size
# Rabbit aldolase = blocks rabbit muscle aldolase in Giardia aldolase selectivity test; Rabbit muscle FBPA enzyme inhibition, selectivity counter-screen; AID 2794; shares compounds with Giardia FBPA inh-1; Potency, µM (series often up to 57.5 µM), most hits filed as inhibitors; 1,500 tested, 4% active; further: nearly all actives have a fitted effect of over 60% in size
# Target sequence (P00883 whole entry, looked up): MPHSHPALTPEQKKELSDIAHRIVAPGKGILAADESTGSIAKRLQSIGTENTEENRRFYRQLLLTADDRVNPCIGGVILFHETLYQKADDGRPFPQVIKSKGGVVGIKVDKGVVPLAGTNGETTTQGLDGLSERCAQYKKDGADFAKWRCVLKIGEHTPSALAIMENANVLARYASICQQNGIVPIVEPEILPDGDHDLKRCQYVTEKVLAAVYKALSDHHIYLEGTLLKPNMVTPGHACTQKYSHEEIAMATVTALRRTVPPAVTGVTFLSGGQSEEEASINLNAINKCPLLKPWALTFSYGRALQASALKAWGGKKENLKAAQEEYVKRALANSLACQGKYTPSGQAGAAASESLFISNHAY
# GAPDH counter = counter-screen for Giardia aldolase inhibitors: GAPDH coupling enzyme. shares compounds with Giardia FBPA inh-1. GAPDH coupling enzyme counterscreen, biochemical, qHTS. Potency, µM (highest dose often 57.5 µM), most hits filed as inhibitors. 1,500 tested, 6% active; further: nearly all actives have a fitted effect of over 55% in size
# Hits are given with their value; n = inactive; u = inconclusive; x = not tested or not shown; ! = not confirmed by another sample; [ ] = remark or other dose. Unless noted, the call rests on the fitted dose curve; in most records, active means well fitted curve in the direction sought with a large enough effect; inconclusive means small, poorly fitted or top-dose-only effect, or another doubt; inactive means no such curve, though single readings can be large; an effect the other way counts as inactive or inconclusive.
SMILES,AMA1-RON2 inh,AmpC inh no detg,AmpC detergent,Giardia FBPA inh-1,LmPK inhibitor,Giardia growth,Mammal cell tox,Giardia FBPA inh-2,Rabbit aldolase,GAPDH counter,others
COc1ccc(CN2CCN(Cc3ccccc3OC)CC2)cc1,n,n,n,14.1µM,n,n,n,n,n,n,
C[N+]1=C(/C=C/Nc2ccccc2Cl)C(C)(C)c2ccccc21,n,n,n,n,n,x,x,x,x,x,
O=[N+]([O-])c1ccc(COc2cccc(CNc3ccc(F)cc3)c2)cc1,n,n,n,n,n,x,x,x,x,x,
COCCN(C(=O)COC(=O)CCC1CCCCC1)c1c(N)n(Cc2ccccc2)c(=O)[nH]c1=O,n,x,x,x,x,x,x,x,x,x,
O=C(N/N=C/c1cccs1)c1cccc(NC(=O)c2ccc(Cl)cc2)c1,x,n,n,n,n,x,x,x,x,x,
O=C(O)CCC(=O)c1ccc(C2CCCCCC2)cc1,n,x,x,x,x,x,x,x,x,x,
COc1ccc(C(=O)CN2CCN(c3ccc(F)cc3)CC2)cc1OC,n,n,n,n,n,x,x,x,x,x,
COc1ccc(NC(=S)NCCCN2CCCC2)cc1Cl,n,n,n,8.89µM,n,u,31.6µM,u,n,u,
COc1ccc(OC)c(Nc2c3c(nc4ccccc24)CCC3)c1,n,n,n,n,n,x,x,x,x,x,
CC1=NN(c2nc3ccccc3[nH]2)C(=O)/C1=C/N(C)C,n,n,n,16µM,14µM,40µM,4.5µM,n,n,n,LmPK inh confirm=7.3µM
O=C1C(Cl)=C(NC(=O)c2ccccc2)C(=O)C(Cl)=C1NC(=O)c1ccccc1,n,n,u,5.6µM,1.1µM,n,u,0.79µM,3.5µM,1.4µM,LmPK inh confirm=u
Cc1ccc(OCCN2CCC2(C)C(=O)NCc2ccc(C(F)(F)F)cc2)cc1 (configuration not stated),n,x,x,x,x,x,x,x,x,x,
COc1ccccc1CN1CCN(C(=O)COc2cccc(C)c2)CC1,n,n,n,u,n,x,x,x,x,x,
COc1ccc(NC(=S)N(CCCN2CCN(C)CC2)Cc2cccs2)cc1,n,n,n,n,n,x,x,x,x,x,
COc1ccccc1N1CCN(Cc2ccc(SC)cc2)CC1,20µM,n,u,15.8µM,n,n,n,n,n,n,
O=C(Nc1nnc(-c2ccncc2)o1)c1ccccc1,n,n,n,15.8µM,n,8.91µM,n,n,n,n,
COc1ccccc1N1CCN(CC(=O)c2ccc(F)cc2)CC1,n,n,n,15.8µM,n,n,n,n,n,n,
CCCCn1c(O)c2n(c1=O)Cc1ccccc1N=C2c1ccc(C)cc1,n,x,x,x,x,x,x,x,x,x,
O=C(COc1ccc(F)cc1)Nc1ccccc1OCc1cc(=O)n2ccccc2n1,x,x,n,x,x,x,x,x,x,x,
COc1cccc(CN2CCN(Cc3cc(OC)c(OC)c(OC)c3)CC2)c1OC,n,n,n,13µM,n,u,n,n,n,n,
CC(=O)OCCNc1cc(N2CCN(C)CC2)c2noc3c2c1C(=O)c1ccccc1-3,u,n,u,u,n,x,x,x,x,x,
O=C(Nc1ccc(S(=O)(=O)N2CCCCC2c2cccnc2)cc1)c1ccc(Br)cc1 (configuration not stated),x,x,n,x,x,x,x,x,x,x,
Cc1ccc(S(=O)(=O)/N=C2/C=C(Sc3ncn[nH]3)C(=O)c3ccccc32)cc1,n,n,n,0.45µM,7.1µM,7.1µM,20µM,2.5µM,10µM,3.2µM,LmPK inh confirm=4.6µM
COc1ccccc1CN1CCN(C(=O)COc2ccc3ccccc3c2)CC1,u,n,n,20µM,n,n[10.4 µM],n,n,n,n,

# Assay outcomes deposited in PubChem BioAssay by National Center for Advancing Translational Sciences (NCATS).
